The full data set covers some 7,900 targets. This sample favours those with a hit. About 0.6% of all pairs of compound and target were hits.

UniProt Q92560, sequence (Q92560 whole entry, looked up): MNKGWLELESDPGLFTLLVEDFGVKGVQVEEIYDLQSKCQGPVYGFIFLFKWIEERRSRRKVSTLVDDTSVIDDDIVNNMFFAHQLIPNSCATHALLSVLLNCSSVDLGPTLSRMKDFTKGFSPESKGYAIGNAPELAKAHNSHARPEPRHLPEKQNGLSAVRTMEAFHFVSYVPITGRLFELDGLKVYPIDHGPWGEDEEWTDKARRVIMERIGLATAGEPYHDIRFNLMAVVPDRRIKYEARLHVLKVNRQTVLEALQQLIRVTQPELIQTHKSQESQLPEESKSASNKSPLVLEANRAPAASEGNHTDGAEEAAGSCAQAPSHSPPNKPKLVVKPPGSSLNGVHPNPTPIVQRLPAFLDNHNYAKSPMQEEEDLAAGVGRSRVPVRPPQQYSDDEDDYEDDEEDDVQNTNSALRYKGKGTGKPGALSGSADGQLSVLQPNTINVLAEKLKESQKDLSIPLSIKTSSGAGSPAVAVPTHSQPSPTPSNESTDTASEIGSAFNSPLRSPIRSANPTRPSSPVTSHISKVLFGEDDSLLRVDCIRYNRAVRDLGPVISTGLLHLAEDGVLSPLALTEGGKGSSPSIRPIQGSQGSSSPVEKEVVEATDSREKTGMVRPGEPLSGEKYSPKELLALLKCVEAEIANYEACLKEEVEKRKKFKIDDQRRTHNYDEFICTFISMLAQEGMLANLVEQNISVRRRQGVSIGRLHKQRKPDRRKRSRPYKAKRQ
UniProt O00170, sequence (O00170 whole entry, looked up): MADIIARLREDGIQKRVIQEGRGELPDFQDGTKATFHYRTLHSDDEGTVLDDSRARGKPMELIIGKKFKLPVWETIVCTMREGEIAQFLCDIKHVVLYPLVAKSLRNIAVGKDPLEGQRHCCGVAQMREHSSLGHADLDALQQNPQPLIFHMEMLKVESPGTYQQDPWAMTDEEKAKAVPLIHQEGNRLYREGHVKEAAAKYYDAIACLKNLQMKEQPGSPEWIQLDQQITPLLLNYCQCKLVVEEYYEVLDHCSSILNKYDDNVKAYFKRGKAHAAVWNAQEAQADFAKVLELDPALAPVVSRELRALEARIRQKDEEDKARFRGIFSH
UniProt P54886, sequence (P54886 whole entry, looked up): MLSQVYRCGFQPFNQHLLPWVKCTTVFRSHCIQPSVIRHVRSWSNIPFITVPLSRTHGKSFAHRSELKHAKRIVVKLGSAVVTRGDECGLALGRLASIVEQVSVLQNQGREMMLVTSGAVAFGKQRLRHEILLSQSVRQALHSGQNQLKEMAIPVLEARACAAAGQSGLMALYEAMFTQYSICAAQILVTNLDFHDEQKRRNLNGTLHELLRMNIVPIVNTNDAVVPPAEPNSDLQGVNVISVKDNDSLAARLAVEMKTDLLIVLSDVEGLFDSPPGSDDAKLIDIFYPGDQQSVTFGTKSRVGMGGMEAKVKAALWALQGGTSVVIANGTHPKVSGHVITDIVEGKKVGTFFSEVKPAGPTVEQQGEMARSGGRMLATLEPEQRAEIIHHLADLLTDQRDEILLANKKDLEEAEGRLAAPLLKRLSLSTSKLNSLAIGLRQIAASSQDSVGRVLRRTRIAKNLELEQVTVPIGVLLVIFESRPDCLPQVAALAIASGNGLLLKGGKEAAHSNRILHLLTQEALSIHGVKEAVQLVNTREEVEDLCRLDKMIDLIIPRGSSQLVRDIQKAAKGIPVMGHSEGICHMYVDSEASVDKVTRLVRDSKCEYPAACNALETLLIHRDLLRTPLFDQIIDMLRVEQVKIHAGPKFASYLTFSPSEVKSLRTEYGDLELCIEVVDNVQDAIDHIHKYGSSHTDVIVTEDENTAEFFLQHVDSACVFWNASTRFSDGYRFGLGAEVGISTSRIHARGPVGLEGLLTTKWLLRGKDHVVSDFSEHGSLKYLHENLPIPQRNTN
UniProt Q9UJX6, sequence (Q9UJX6 whole entry, looked up): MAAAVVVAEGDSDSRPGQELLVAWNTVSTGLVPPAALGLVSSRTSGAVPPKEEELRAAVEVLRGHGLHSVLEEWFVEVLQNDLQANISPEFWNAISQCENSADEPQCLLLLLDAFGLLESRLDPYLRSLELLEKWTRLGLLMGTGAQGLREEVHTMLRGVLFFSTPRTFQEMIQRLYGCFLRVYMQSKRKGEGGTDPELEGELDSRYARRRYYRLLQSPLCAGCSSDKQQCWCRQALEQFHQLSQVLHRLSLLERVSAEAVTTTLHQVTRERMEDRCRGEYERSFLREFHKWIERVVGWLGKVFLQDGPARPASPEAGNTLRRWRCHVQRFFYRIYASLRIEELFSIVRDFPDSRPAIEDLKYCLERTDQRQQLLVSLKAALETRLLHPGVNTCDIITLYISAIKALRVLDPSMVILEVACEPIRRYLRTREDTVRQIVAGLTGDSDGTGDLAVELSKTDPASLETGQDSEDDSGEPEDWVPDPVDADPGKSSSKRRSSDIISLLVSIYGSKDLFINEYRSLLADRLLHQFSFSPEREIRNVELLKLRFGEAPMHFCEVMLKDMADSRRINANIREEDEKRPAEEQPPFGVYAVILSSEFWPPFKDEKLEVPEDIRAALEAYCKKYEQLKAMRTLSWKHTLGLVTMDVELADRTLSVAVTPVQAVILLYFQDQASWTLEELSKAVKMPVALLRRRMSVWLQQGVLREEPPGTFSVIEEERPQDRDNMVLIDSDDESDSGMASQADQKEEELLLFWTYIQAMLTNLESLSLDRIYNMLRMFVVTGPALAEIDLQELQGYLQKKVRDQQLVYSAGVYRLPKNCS
UniProt Q53FZ2, sequence (Q53FZ2 whole entry, looked up): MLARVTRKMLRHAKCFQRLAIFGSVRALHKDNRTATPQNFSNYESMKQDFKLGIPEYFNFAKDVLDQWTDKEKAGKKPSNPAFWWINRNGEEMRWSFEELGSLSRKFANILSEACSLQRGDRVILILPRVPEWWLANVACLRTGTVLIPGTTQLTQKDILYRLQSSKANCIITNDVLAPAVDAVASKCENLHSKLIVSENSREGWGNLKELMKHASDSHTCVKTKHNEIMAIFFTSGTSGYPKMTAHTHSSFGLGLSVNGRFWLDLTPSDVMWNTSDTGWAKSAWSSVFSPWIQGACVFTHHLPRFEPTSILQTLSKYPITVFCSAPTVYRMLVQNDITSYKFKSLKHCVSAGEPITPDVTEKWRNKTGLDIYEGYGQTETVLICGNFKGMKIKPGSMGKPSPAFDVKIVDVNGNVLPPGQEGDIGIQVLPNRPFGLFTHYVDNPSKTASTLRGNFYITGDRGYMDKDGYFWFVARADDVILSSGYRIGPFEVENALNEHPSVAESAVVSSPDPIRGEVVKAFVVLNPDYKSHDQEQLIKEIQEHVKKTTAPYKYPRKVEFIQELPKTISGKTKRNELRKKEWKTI
UniProt Q4L235, sequence (Q4L235 whole entry, looked up): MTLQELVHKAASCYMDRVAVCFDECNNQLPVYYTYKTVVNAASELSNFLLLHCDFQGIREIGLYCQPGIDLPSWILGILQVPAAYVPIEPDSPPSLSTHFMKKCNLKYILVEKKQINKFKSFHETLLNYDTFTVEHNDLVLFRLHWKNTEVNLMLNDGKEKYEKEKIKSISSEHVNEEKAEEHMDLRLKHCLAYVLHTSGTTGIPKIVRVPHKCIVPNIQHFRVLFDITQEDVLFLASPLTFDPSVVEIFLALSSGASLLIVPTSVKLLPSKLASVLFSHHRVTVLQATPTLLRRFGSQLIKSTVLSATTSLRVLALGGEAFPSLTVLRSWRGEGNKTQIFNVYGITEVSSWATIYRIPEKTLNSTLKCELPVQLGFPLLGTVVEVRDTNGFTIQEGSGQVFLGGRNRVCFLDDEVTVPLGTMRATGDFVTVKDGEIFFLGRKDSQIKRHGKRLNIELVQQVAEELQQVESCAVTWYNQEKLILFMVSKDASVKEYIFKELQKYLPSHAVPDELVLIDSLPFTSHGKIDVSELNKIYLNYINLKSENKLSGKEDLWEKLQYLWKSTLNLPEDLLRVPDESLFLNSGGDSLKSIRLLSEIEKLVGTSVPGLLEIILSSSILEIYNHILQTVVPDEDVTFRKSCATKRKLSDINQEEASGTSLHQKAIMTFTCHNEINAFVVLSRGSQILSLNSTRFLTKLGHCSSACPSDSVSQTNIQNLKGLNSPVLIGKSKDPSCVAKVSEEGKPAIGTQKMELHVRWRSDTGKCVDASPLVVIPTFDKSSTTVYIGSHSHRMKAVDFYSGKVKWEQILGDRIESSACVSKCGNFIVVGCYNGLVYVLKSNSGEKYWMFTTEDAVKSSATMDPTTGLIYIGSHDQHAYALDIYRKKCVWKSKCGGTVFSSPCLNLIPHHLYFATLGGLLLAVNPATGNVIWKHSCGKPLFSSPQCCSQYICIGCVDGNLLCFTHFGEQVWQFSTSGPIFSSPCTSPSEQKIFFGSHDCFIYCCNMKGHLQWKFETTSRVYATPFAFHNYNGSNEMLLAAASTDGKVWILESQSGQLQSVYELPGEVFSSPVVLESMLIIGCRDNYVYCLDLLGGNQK
UniProt Q9Y6E2, sequence (Q9Y6E2 whole entry, looked up): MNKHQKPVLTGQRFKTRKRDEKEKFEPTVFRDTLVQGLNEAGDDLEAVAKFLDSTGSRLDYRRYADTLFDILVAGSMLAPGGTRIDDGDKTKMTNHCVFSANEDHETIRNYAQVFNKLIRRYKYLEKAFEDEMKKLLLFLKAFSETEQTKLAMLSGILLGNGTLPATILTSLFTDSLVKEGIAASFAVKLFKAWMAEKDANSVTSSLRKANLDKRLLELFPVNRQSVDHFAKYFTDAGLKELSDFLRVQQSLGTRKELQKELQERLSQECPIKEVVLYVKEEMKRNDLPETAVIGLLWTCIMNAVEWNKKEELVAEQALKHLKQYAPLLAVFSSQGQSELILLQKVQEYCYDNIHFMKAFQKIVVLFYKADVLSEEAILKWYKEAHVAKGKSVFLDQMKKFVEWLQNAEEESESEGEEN
UniProt Q96BI3, sequence (Q96BI3 whole entry, looked up): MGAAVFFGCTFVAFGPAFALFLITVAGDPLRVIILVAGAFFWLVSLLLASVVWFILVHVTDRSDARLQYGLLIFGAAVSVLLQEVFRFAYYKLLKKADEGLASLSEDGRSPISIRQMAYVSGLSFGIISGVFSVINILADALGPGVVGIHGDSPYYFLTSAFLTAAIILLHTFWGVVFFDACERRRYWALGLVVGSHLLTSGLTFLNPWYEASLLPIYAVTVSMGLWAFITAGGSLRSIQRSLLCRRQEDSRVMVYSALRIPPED

Compound in one test: CC1=C2C(=CC=C1)N=C(N(C2=O)C3=CC=CC=C3C)CN4C=NC5=C(N=CN=C54)N
Kind of test: log2 fold change, soluble protein after heating vs DMSO (PISA); higher = thermal stabilisation; K562 cells, 10 uM, 30 min; active = over 0.2 and 3.5 SD of the protein, either way, in both replicates (recomputed). In a few lines:
(§1)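 Quantification of soluble protein used TMTpro 16plex LC-MS/MS, with channel sums equalised. Samples were the supernatant after 21,000xg for 90 min of pooled aliquots from K562 cells (2×10^6 cells/mL) treated with 10 μM compound for 30 min, heated for 3 min over 48°C-58°C, and extracted in PBS with 0.5% NP-40 at 4°C. Values, from duplicates, describe thermal stability against control samples on a log2 fold-change scale.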
Consider BRD4 (UniProt O60885), for which the log2 fold change is 0.141 (inactive).

Consider AIP (UniProt O00170), for which the log2 fold change was 0.042 (inactive).

As for AGPAT1 (UniProt Q99943), the log2 fold change is 0.103 (inactive).

For the target ANAPC2 (UniProt Q9UJX6), the log2 fold change is -0.005 (inactive).

In the case of AHSA1 (UniProt O95433), the log2 fold change is 0.015 (inactive).

As for ADD1 isoform 3 (UniProt P35611), the log2 fold change is 0 (inactive).

Regarding BCCIP isoform 2 (UniProt Q9P287), the log2 fold change is -0.001 (inactive).

With AASDH (UniProt Q4L235), the log2 fold change was -0.25 (inactive).

Compound in another test: Cc1sc2c(c1C)C(c1ccc(Cl)cc1)=N[C@@H](CC(=O)OC(C)(C)C)c1nnc(C)n1-2
Described as above. The essentials: as §1
On to AUP1 (UniProt Q9Y679), for which the log2 fold change is -0.074 (inactive).

In the case of ACSM3 (UniProt Q53FZ2), the log2 fold change was -0.03 (inactive).

With AHCYL1 (UniProt O43865), the log2 fold change was -0.03 (inactive).

In the case of AP2B1 isoform 2 (UniProt P63010), the log2 fold change is 0.03 (inactive).

On to ACP1 isoform 2 (UniProt P24666), for which the log2 fold change is 0.028 (inactive).

As for BZW2 (UniProt Q9Y6E2), the log2 fold change was -0.033 (inactive).

Take ATP9B (UniProt O43861): the log2 fold change was -0.048 (inactive).

AGRN (UniProt O00468): the log2 fold change is -0.038 (inactive).

Turning to ALDH1B1 (UniProt P30837), the log2 fold change is -0.047 (inactive).

In the case of ACSL4 (UniProt O60488), the log2 fold change is 0.025 (inactive).

For ATP6V1F isoform 2 (UniProt Q16864), the log2 fold change is -0.126 (inactive).

As to ALDH18A1 (UniProt P54886), the log2 fold change is 0.018 (inactive).

Consider ARFGAP2 (UniProt Q8N6H7), for which the log2 fold change is -0.033 (inactive).

Take BAP1 (UniProt Q92560): the log2 fold change was 0.066 (inactive).

Turning to APH1A (UniProt Q96BI3), the log2 fold change is -0.08 (inactive).

(Values after the supplement of paper PMC10849652.)
